Data: PubChem BioAssay (NCATS)
Records with an inconclusive call do not appear. The source made the active and inactive calls. Unless noted, calls follow the shape of the dose curve; as a rule, active = well fitted cell-killing curve with a large enough effect; inconclusive = small, poorly fitted or top-dose-only effect; inactive = flat fitted curve, though single readings scatter.

Columns and labels:
[1] = Cell Viability - LYMP2-002 (AID 977);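 also: series mostly up to about 92 µM; compound exposure lasted 24 h at 37 °C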
Method in brief: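 Human lymphoblastoid cells (2500/well) in complete medium were preincubated 5 hr at 37 C, then exposed to compounds for 24 hr at 37 C. Intracellular ATP was read by CellTiter-Glo luminescence; AC50 came from Hill-equation concentration-response fits.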

[2] = Cell Viability - LYMP2-006 (AID 978); also: series mostly up to about 92 µM; nearly all actives have a fitted effect of over 60% in size
Method in brief: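 Cells are seeded at 2500 per well and rested 5 hr at 37 C. Compounds are added across a concentration series for 24 hr at 37 C, after which ATP is quantified by luciferase luminescence.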

[3] = Cell Viability - LYMP2-008 (AID 980); also: nearly all actives have a fitted effect of over 60% in size
Method in brief: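 Measured: ATP-dependent luminescence, proportional to viable cell number, in human lymphoblastoid cells treated 24 hr with compound in complete culture medium. Values are AC50s from Hill-equation modelling of qHTS titrations.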

[4] = Cell Viability - LYMP2-010 (AID 981); also: nearly all actives have a fitted effect of over 55% in size
Method in brief: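 This 24 hr viability screen uses LYMP2-010 lymphoblastoid cells, quantifies ATP via luciferase luminescence, and derives AC50 from Hill fits of qHTS concentration-response data.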

[5] = Cell Viability - LYMP2-012 (AID 982);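 also: cellular ATP by luciferase luminescence where a drop means cytotoxicity; cells exposed to compound for one day before reading; nearly all actives have a fitted effect of over 55% in size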
[6] = Cell Viability - LYMP2-014 (AID 983); also: series mostly up to about 92 µM; nearly all actives have a fitted effect of over 50% in size
Method in brief: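 Quantitative HTS in lymphoblastoid cells: 24 hr compound exposure, then CellTiter-Glo ATP luminescence. Positive control was tetraoctylammonium bromide, 6.4pM to 92 uM.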

[7] = Cell Viability - LYMP2-016 (AID 984); also: nearly all actives have a fitted effect of over 55% in size
Method in brief: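 Cells were seeded at 2500 per well and rested 5 hr before a 24 hr compound exposure at 37 C. Viability was then gauged as cellular ATP by luciferase luminescence, with AC50 values fitted to the Hill equation.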

[8] = Cell Viability - LYMP2-018 (AID 985); also: nearly all actives have a fitted effect of over 50% in size
Method in brief: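 In this qHTS viability assay, cells are treated for 24 hr and cellular ATP is quantified by luciferase-based luminescence, with tetraoctylammonium bromide as positive control.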

[9] = Cell Viability - LYMP2-020 (AID 986); also: series mostly up to about 92 µM; nearly all actives have a fitted effect of over 55% in size
Method in brief: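 Cells at 2500 per well receive a 24 hr compound exposure at 37 C. Viability is measured as ATP-dependent luciferase luminescence, with AC50 modeled from qHTS concentration-response curves.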

[10] = Cell Viability - LYMP2-022 (AID 987); also: nearly all actives have a fitted effect of over 55% in size
Method in brief: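 In this qHTS cytotoxicity screen, compound titrations were incubated 24 hr at 37 C with human lymphoblastoid cells in complete medium. Luciferase-based ATP luminescence provided the viability signal.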

[11] = Cell Viability - LYMP2-024 (AID 988); also: nearly all actives have a fitted effect of over 60% in size
Method in brief: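 Cells at 2500 per well received compound for 24 hr after a 5 hr settling period. Viability was scored by CellTiter-Glo luminescence, with AC50 from Hill fits.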

[12] = Cell Viability - LYMP2-026 (AID 989); also: nearly all actives have a fitted effect of over 50% in size
Method in brief: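 Acute toxicity screen in complete culture medium, with 24 hr compound exposure at 37 C. Viability read as cellular ATP via luciferase reaction, with tetraoctylammonium bromide (6.4pM to 92 uM) as positive control.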

[13] = Cell Viability - LYMP1-002 - Assay at 24 hr (AID 993)
Method in brief: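 Viability was judged from intracellular ATP using a luciferase read-out, following a 24-hour compound incubation at 37 C of lymphoblastoid cells seeded at 2500 per well. Concentration-response data were fitted to the Hill equation for AC50.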

[14] = Cell Viability - LYMP1-002 - Assay at 40 hr (AID 994); also: nearly all actives have a fitted effect of over 60% in size
Method in brief: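 Concentration-dependent ATP loss after 40 hr treatment at 37 C defined toxicity; AC50 values were obtained by fitting the standard Hill equation.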

[15] = target: Glucocorticoid receptor (Homo sapiens) (UniProt P04150); test: qHTS assay for small molecule antagonists of glucocorticoid receptor signaling (AID 588533; active = well fitted inhibition curve with a large enough effect in the signal ratio, with a control signal flat, not every such curve was filed as active; the % refers to the signal ratio;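 also: cells stimulated with 2 nM dexamethasone as agonist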)
Method in brief: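 Antagonist-mode qHTS: compound titrations added to GRE-bla HeLa cells, then dexamethasone 2 nM final; 18 h, 37 C. CCF4 FRET fluorescence normalized to dexamethasone and DMSO; IC50 from Hill fit.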

[16] = qHTS assay for small molecule antagonists of peroxisome proliferator-activated receptor delta signaling (AID 588535; active = well fitted inhibition curve with a large enough effect in the signal ratio, with a control signal flat, not every such curve was filed as active; the % refers to the signal ratio;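 as to max response: cells co-treated with a PPAR-delta agonist as stimulator during compound exposure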); conditions: HEK293T PPARd-UAS-bla, beta-lactamase FRET ratio, 18 h; 460 nm channel
Method in brief: (§1)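 Antagonist-mode qHTS using GeneBLAzer PPAR-delta-UAS-bla HEK293T cells; compound exposure 18 hrs at 37 C over a titration. Ratiometric CCF4 fluorescence at 460/530 nm; concentration-response points fitted to the Hill equation.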

[17] = target: Peroxisome proliferator-activated receptor delta (Homo sapiens) (UniProt Q03181); test: as above
Method in brief: as §1

[18] = target: Peroxisome proliferator-activated receptor gamma (Homo sapiens) (UniProt P37231); test: qHTS assay for small molecule agonists of peroxisome proliferator-activated receptor gamma signaling (AID 588536; active = well fitted curve in the direction sought with a large enough effect in the signal ratio, with a control signal flat, not every such curve was filed as active; the % refers to the signal ratio)
Method in brief: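 Compound treatment: 16 h, 37 C, HEK293 GeneBLAzer cells. Detection: CCF4, 2 h RT. Values: Hill-fit EC50, efficacy as % of 2 uM rosiglitazone.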

[19] = target: Peroxisome proliferator-activated receptor gamma (Homo sapiens) (UniProt P37231); test: qHTS assay for small molecule antagonists of peroxisome proliferator-activated receptor gamma signaling (AID 588537; active = well fitted inhibition curve with a large enough effect in the signal ratio, with a control signal flat, not every such curve was filed as active; the % refers to the signal ratio;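 also: reporter cells co-stimulated with 50 nM rosiglitazone agonist during compound treatment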)
Method in brief: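 Cell-based beta-lactamase assay; GW9662 served as the antagonist control. Stimulation used rosiglitazone, final 50 nM, 16 h, 37 C.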

[20] = target: Vitamin D3 receptor (Homo sapiens) (UniProt P11473); test: qHTS assay for small molecule antagonists of vitamin D receptor signaling (AID 588541; calls by dose curve;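 also: receptor activated by calcitriol during compound treatment; series mostly up to about 77 µM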)
Method in brief: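 Antagonist-mode beta-lactamase reporter assay: HEK293T VDR-UAS-bla cells were exposed to titrated compound alongside 1-alpha,25-dihydroxyvitamin D3 at 3 nM final for 16 h. Values were normalized to the 50 nM agonist control and DMSO basal, with IC50 and efficacy from Hill equation fits.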

[21] = target: Vitamin D3 receptor (Homo sapiens) (UniProt P11473); test: qHTS assay for small molecule agonists of vitamin D receptor signaling (AID 588543; calls by dose curve)
Method in brief: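 Reporter cells (HEK293T, VDR-UAS-bla) were seeded in medium with 2% charcoal-stripped serum and incubated 5 h, then compounds in concentration series were added for 16 h at 37 °C. Stimulation was scaled between DMSO basal and 50 nM 1α,25-dihydroxyvitamin D3.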

Peroxisome proliferator-activated receptor gamma (Homo sapiens), sequence (P37231 whole entry, looked up): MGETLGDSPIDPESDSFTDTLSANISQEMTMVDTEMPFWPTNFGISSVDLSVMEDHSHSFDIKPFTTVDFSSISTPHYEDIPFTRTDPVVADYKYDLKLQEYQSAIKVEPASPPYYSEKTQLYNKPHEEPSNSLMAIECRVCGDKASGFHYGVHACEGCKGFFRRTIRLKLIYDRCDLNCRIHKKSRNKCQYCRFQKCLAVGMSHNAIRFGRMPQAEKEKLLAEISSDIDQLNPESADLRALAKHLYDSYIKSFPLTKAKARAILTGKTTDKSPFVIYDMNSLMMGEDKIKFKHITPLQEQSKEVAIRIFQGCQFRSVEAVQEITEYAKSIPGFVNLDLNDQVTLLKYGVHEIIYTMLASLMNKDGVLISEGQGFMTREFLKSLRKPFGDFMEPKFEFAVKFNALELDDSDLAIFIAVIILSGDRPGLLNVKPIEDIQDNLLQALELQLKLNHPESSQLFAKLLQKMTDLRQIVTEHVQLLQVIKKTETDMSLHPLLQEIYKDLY
Vitamin D3 receptor (Homo sapiens), sequence (P11473 whole entry, looked up): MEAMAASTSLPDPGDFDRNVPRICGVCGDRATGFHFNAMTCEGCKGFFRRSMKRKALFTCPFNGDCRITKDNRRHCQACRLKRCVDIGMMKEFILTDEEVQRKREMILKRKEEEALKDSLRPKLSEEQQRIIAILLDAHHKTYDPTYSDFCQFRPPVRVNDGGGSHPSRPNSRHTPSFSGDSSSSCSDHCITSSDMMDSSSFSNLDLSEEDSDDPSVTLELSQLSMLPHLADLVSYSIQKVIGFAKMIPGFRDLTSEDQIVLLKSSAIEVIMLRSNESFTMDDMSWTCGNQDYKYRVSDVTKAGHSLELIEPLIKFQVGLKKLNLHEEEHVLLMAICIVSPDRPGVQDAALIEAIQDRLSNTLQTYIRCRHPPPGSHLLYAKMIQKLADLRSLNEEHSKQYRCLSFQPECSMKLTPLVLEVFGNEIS
Glucocorticoid receptor (Homo sapiens), sequence (P04150 whole entry, looked up): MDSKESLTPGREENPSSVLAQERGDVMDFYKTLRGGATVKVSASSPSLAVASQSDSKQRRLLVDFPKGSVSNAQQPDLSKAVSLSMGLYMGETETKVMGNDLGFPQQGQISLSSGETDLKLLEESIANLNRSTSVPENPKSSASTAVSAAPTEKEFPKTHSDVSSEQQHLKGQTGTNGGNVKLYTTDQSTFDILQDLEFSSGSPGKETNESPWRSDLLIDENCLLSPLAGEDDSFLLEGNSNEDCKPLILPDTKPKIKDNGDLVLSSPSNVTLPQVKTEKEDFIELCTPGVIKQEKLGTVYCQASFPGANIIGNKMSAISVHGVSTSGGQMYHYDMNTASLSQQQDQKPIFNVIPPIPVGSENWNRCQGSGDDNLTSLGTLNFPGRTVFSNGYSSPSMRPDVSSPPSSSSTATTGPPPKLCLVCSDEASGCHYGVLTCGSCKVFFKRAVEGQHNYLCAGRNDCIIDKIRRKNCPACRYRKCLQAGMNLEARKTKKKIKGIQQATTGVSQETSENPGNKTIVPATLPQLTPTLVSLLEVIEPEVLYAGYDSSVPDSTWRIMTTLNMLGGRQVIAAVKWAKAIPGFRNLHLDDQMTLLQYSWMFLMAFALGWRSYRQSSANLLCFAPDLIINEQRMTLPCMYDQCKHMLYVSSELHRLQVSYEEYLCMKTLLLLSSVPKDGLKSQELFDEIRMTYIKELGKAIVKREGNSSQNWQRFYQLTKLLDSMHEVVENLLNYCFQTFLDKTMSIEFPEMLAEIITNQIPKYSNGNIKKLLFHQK
Peroxisome proliferator-activated receptor delta (Homo sapiens), sequence (Q03181 whole entry, looked up): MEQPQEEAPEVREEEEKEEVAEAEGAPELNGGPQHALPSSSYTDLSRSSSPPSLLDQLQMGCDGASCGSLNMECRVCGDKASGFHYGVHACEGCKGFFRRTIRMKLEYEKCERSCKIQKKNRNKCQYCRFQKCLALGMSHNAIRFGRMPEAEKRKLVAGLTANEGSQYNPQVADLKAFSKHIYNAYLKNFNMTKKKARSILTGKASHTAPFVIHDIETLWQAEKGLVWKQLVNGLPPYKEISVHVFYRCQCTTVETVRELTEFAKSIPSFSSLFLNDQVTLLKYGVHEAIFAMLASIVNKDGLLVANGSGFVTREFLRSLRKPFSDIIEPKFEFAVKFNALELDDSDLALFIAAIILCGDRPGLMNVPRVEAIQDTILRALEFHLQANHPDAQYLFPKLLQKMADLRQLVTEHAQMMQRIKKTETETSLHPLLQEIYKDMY

CCOC(=O)C1OC1c1ccccc1 (stereo unspecified)
inactive: Potency [1] | Potency [2] | Potency [3] | Potency [4] | Potency [5] | Potency [6] | Potency [7] | Potency [8] | Potency [9] | Potency [10] | Potency [11] | Potency [12] | Potency [13] | Potency [14] | Potency [15] | outcome [17] | outcome [18] | Potency [19] | Potency [20] | Potency [21]
-6.92%: max response [16]
